Laboratory results as given in PubChem BioAssay AID492972 (The Scripps Research Institute Molecular Screening Center, 2010).
The whole screen tested about 340,000 compounds, of which about 930 (0.27%) were called active. Many of the other results were omitted from the sample, so actives are more common in it than they were. Unmarked numbers belong to inactive results.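 How the source made its calls: active means inhibition above the screen-wide average of all tested compounds plus 3 SD (cut at about 25% in these data); inactive means the rest.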

These molecules were tested against Platelet-activating factor acetylhydrolase IB subunit alpha1 (Homo sapiens) (UniProt Q15102) (assay: PAFAH1B3 enzyme inhibitors, primary screen, biochemical, fluorescence polarization, human (AID 492972;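 further: 0% = enzyme with DMSO only and 100% = wells lacking PAFAH1B3 protein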)). Conditions: recombinant PAFAH1B3, FP-rhodamine probe, at 3.39 µM, active compounds read high.
Sequence of Platelet-activating factor acetylhydrolase IB subunit alpha1 (Homo sapiens) (Q15102 whole entry, looked up): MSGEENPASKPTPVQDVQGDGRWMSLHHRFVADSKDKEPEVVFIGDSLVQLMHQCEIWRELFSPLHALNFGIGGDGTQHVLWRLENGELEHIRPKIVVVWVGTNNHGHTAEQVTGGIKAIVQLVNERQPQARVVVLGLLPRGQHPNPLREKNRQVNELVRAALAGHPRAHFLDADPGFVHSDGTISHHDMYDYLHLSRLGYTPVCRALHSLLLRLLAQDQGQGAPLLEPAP

Row | Structure (SMILES) | inhibition
1 | Oc1cccc(/C=N/Nc2ccc(Cl)nn2)c1O | 55.2% (active)
2 | CCOC(=O)c1c(C)[nH]c2c1-c1ccccc1C(=O)C2=O | 58.3% (active)
3 | COc1cccc(N(CC(=O)NCCSc2ccccn2)S(C)(=O)=O)c1 | 12.7%
4 | CN(CC(=O)Nc1ccc(Cl)cc1)C(=O)CNC(=O)c1ccc2ccccc2c1 | 5.2%
5 | CCCN(CCC)C(=O)C1c2ccccc2Oc2ccccc21 | 27.8% (active)
6 | O=C(COc1ccccc1)Nc1cc2c3c(c1)CC(=O)N3CCC2 | 3.19%
7 | CC1=Nn2c(nnc2-c2ccccc2)SC1 | 6.68%
8 | Cc1c(-c2nn(C)c(=O)c3ccccc23)oc2ccc(F)cc2c1=O | 37.7% (active)
9 | CCOCCCN(C)C1CCN(C(=O)c2oc3ccccc3c2NC(=O)COc2cccc(C)c2)CC1 | 7.03%
10 | O=C(CN1CCN(C(=O)c2ccco2)CC1)Nc1ccc(Cl)c(C(F)(F)F)c1 | 8.31%
11 | CN(N)c1nc(N2CCCC2)nc(N2CCCC2)n1 | -3.46%
12 | COCCNC(=S)N1CCC(NC(=O)C23CC4CC(CC(C4)C2)C3)CC1 | 7.45%
13 | CCSC(C)CC1C/C(=N/O)c2c(C)noc2C1 (stereo unspecified) | 4.48%
14 | CC(Sc1nncs1)C(=O)NCc1ccc2c(c1)OCO2 (stereo unspecified) | 4.2%
15 | O=C(Nc1ccccc1Cl)N1CCN(c2ccc3nncn3n2)CC1 | 2.34%
16 | COc1ccccc1C(=O)c1ccccc1C(=O)c1ccccc1 | 8.6%
17 | Cc1nnc(SCCCn2c(N3CCCCC3)nc3c2c(=O)[nH]c(=O)n3C)s1 | 5.57%
18 | O=C(NCc1cccnc1)c1ccc(CS(=O)(=O)c2ccc(Br)cc2)o1 | 2.95%
19 | Cn1ncc2c(Nc3cccc4ccccc34)ncnc21 | -1.17%
20 | COc1ccccc1N1CCN(c2nc(C)cc(=O)[nH]2)CC1 | 9.92%
21 | COc1ccc(C)cc1S(=O)(=O)N(CC(=O)Nc1cccc([N+](=O)[O-])c1)c1ccc(C)cc1 | -21.3%
22 | CCC(C)N1C(=S)SC(C)(C)C1N(O)C(=O)NC1CCCCC1 (stereo unspecified) | 3.27%
23 | CC1CCN(CCCn2c(SCC(=O)NC3CCCC3)nc3ccccc3c2=O)CC1 | 6.29%

Row | Structure (SMILES) | inhibition
24 | O=C(Nc1ccc(CN2CCOCC2)cc1)c1cc(Cl)ccc1Cl | 7.42%
25 | COC(=O)Cc1ccc(N(Cc2ccccc2F)S(=O)(=O)c2ccc(Br)cc2)cc1 | 8.61%
26 | CNC(=S)N/N=C/c1cn(Cc2ccc(C)cc2)c2ccccc12 | 3.79%
27 | COc1ccc(NC(=O)ON=C2c3ccccc3-c3ccccc32)cc1 | 31.6% (active)
28 | O=C1Nc2c(Br)cc(Br)cc2C1(O)N1CCOCC1 (stereo unspecified) | 38% (active)
29 | O=C(Nc1ccc(OC(F)(F)F)cc1)c1ccc2c(c1)no[n+]2[O-] | 51.2% (active)
30 | O=C(Nc1nnc(-c2ccc(F)cc2)s1)c1c(F)cccc1Cl | 4.95%
31 | Cc1ccc(-c2cc(C(=O)NCc3cn(C)nc3C)c3cc(Br)ccc3n2)cc1 | -4.68%
32 | O=C(OCC(=O)N1CCN(c2ccccc2)CC1)c1ccc([N+](=O)[O-])s1 | 53.8% (active)
33 | N#C/C=C1\Sc2ccccc2C(=O)N1CC(=O)N1CCN(S(=O)(=O)c2ccccc2)CC1 | 5.99%
34 | O=C1C=C(NS(=O)(=O)c2ccccc2)C(=O)c2ccccc21 | 13.3%
35 | CN(Cc1ccccc1)C(=O)C1CCCN(c2ncnc3c2nc2n3CCCCC2)C1 (stereo unspecified) | 3.41%
36 | CCC(C(=O)Nc1ccc(C(C)C)cc1)c1ccccc1 (stereo unspecified) | -2.07%
37 | NC(=O)[C@H]1CC2(CC(c3cccc(NC(=O)[C@H]4CCC(=O)N4)c3)=NO2)CN1C(=O)c1ccccc1C(=O)c1ccccc1 (stereo partly specified) | -3.78%
38 | CCNC(=O)NNC(=O)C1CC(c2cccs2)=NO1 (stereo unspecified) | 14.9%
39 | CCOC(=O)CNC(=O)CSc1ncccc1-c1nc2ccccc2[nH]1 | -4.22%
40 | CCOC(=O)Cc1ncccc1C(=O)Nc1ccc(OC(F)(F)F)cc1 | 4.95%
41 | COC(=O)C1=C(C)N(C)C(=O)NC1c1ccc([N+](=O)[O-])o1 (stereo unspecified) | 0.98%
42 | C/C=N/N(c1ccccc1)c1ccccc1 | 0.33%
43 | O=C1c2cccc(OCC(=O)N3N=C(c4cccs4)CC3c3ccc(F)cc3)c2CCN1Cc1ccccc1 (stereo unspecified) | 3.19%
44 | O=[N+]([O-])c1ccc(N(CCO)Cc2ccccc2)c([N+](=O)[O-])c1 | 4.36%
45 | Cc1ccc(S(=O)(=O)N2CCN(C)CC2)cc1 | 2.98%
46 | Cc1c(-c2ccccc2)n[nH]c1C(=O)N=Nc1c(O)[nH]c2ccccc12 | -61.7%

Row | Structure (SMILES) | inhibition
47 | Cc1cc2cc3c(N)[nH]nc3nc2cc1C | 5.34%
48 | CN(C)[C@@H]1C(=O)C(C(N)=O)=C(O)[C@@]2(O)C(=O)C3=C(O)c4c(O)ccc(Cl)c4[C@@H](O)[C@H]3C[C@@H]12 | 11%
49 | CCC(C)NC(=O)CN(C1CCCCC1)S(C)(=O)=O (stereo unspecified) | -2.01%
50 | COc1ccc(N2CCN(C(=O)CN3C(=O)COc4ccccc43)CC2)cc1 | 3.49%
51 | c1ccc(CC2CCN(c3nc4ccccc4n4cnnc34)CC2)cc1 | -2.84%
52 | CCOC(=O)c1ccn(-c2nc(-c3ccco3)cc(C(F)(F)F)n2)n1 | 1.73%
53 | O=C(/C=C/c1ccc2c(c1)OCCO2)c1ccc(O)cc1 | -1.41%
54 | O/N=C1\CC2(Cc3nonc31)OCCO2 | 2.79%
55 | CCC(CO)Oc1cc(NC(=O)c2cccc(F)c2)c2ncn(C(C)C)c2c1 (stereo unspecified) | -2.61%
56 | O=C(CN1C(=O)NC2(CCCCCC2)C1=O)NC1CC1 | 8.06%
57 | O=C(Nc1cccc2c1CCCC2)c1ccc(F)cc1 | 7.49%
58 | CC(C)C(C(=O)NC1CCCCC1)N(CC1CCCO1)C(=O)CNS(=O)(=O)c1ccc(F)cc1 (stereo unspecified) | 3.67%
59 | COc1cccc(Cn2cc(/C=N/NC(=O)c3cc(O)cc(O)c3)c3ccccc32)c1 | 37.5% (active)
60 | O=C(COc1ccc(S(=O)(=O)NCc2ccccc2)cc1)N1CCOCC1 | -1.1%
61 | CC(=O)Nc1ccc(S(=O)(=O)N2CCC(C(=O)N[C@@H](Cc3ccccc3)C(=O)O)CC2)cc1 | -0.21%
62 | Cc1ccc(N2C(=O)S/C(=C/c3cn(C)c4ccccc34)C2=O)cc1 | 1.18%
63 | CCCCN=C1C([N+](=O)[O-])=CC=C2C1=NC1(CCCCC1)N2O | 7.2%
64 | C[C@H](NC(=O)c1ccccc1Cl)C(=O)OCC(=O)N1CCN(c2ccccc2)CC1 | 2.77%
65 | COc1ccc(N2CCN(C(=O)C3CCN(C(=O)c4ccccc4Cl)CC3)CC2)cc1 | -0.01%
66 | COCCNC(=O)c1snc2ccc(Cl)cc12 | 8.07%
67 | O=C1C(Cl)=C(Oc2ccccc2)C(=O)c2ccccc21 | 37.3% (active)
68 | CC(NC(=O)COc1cccnc1[N+](=O)[O-])c1ccc(Cl)cc1Cl (stereo unspecified) | 9.45%
69 | CCC(CO)Oc1cc(NC(=O)c2cccc3ccccc23)c2ncn(C(C)C)c2c1 (stereo unspecified) | -4.73%

Row | Structure (SMILES) | inhibition
70 | Cc1ccc(CNS(=O)(=O)c2ccc3c(c2)N(C)CCO3)cc1 | 8.72%
71 | Clc1ccc(C=NC23CN4CN(CN(C4)C2)C3)cc1 | 0.87%
72 | COc1ccc(S(=O)(=O)N2CCOCC2)cc1NC(=O)Cc1coc2cc(C)ccc12 | 9.79%
73 | Cc1nc(CNS(=O)(=O)c2ccc(Oc3ccccc3)cc2)cs1 | 13.7%
74 | CC1CCCC(NC(=O)COC(=O)[C@@H]2CC(O)CN2S(=O)(=O)c2ccc3c(c2)OCCO3)C1C (stereo partly specified) | -2.21%
75 | Cc1cc(C)n(C(=O)CCNC(=O)c2ccccc2Cl)n1 | -1.83%
76 | CCN1CCc2nc(NC(=O)c3cc(F)c(F)cc3Cl)sc2C1 | 1.2%
77 | CC(C)(C)OC(=O)N1CCC(C(=O)Nc2cccc(C(=O)NCCc3ccccc3)c2)CC1 | -4.3%
78 | CCCS(=O)(=O)N1CCCC(C(=O)NCCN2CCCCC2C)C1 (stereo unspecified) | -3.97%
79 | O=C(NN=Cc1ccccc1O)NN=Cc1ccccc1O | 7.65%
80 | O=C(N/N=C/c1sc(N2CCCCC2)nc1-c1cccs1)c1cccnc1 | 26.1% (active)
81 | CCOC(=O)[C@H]1[C@H]2COc3ccc(Br)cc3[C@@H]2N2C(=O)CN(C)C(=O)[C@@]12C | 2.41%
82 | C/C(=N\Nc1ccc(Cl)nn1)c1ccccc1O | 4.6%
83 | COc1ccccc1C(C)NC(=O)Cc1ccsc1 (stereo unspecified) | 4.64%
84 | O=C(c1cc2cc(Br)cc(Br)c2oc1=O)N1CCOCC1 | 0.41%
85 | N#Cc1c(-c2ccc(Cl)cc2)c2c([nH]c1=S)CCCC2 | 2.52%
86 | COc1ccc(C(=O)OCC(=O)c2ccc(C)c(S(=O)(=O)N3CCOCC3)c2)cc1OC | 14%
87 | CN(C(=O)c1cccc(NC(=O)Cc2cccc(NC(=O)C3CCCN(C(=O)C4CC4)C3)c2)c1)C1CCC1 (stereo unspecified) | 1.82%
88 | CC(NC(=O)c1ccccc1)C(=O)Nc1ccccc1 (stereo unspecified) | 3.87%
89 | O=C(Nc1cccn(Cc2ccccc2Cl)c1=O)NC1CCCCC1 | -6.16%
90 | Cc1ccc(S(=O)(=O)N2CCN(C(=O)Cc3sc(C)nc3-c3ccc(F)cc3)CC2)c(C)c1 | 4.17%
91 | Cn1ncc(Br)c1C(=O)NC1CCCC1 | 4.81%
